The record followed here is publication PMC7862700, “An all-to-all approach to the identification of sequence-specific readers for epigenetic DNA modifications on cytosine”.

Test in all cases: DAPPL (digital affinity profiling via proximity ligation, sequencing); 10 mM Tris-HCl pH 7.5, 50 mM NaCl, 1 mM DTT, 4% glycerol, room temperature, 30 min; GST-TFs on glutathione beads, 16-mer random dsDNA library, 0.1% formaldehyde crosslink after washing; high values mean tight binding
Conditions in all cases: protein: recombinant; tags: N-terminal GST; dsDNA, one strand shown

Assay [1] deals with T1, FLI1 (Homo sapiens, UniProt Q01543 1-452).
T1 sequence: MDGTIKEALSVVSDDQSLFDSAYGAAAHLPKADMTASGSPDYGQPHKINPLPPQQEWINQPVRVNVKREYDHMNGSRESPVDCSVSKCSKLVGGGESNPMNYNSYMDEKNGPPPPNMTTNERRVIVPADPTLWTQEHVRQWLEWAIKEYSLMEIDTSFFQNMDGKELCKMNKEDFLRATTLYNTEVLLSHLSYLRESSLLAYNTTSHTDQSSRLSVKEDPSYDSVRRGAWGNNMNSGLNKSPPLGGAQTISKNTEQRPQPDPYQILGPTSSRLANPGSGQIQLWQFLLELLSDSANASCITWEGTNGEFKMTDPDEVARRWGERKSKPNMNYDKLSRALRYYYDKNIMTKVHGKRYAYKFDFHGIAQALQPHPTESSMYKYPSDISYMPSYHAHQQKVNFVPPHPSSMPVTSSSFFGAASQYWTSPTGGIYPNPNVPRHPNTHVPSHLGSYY
An outline of the steps: (§1)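 A tag-only sample was pooled with DNA-barcoded human transcription factors that had been expressed in yeast as GST fusions and captured on glutathione beads. The pools were incubated for 30 min at room temperature with 200 nmole of a random double-stranded 16-mer DNA library in Tris/NaCl/DTT/glycerol buffer, then washed, crosslinked with 0.1% formaldehyde, proximity-ligated (BsaI/T4 ligase, 1 h, 37 °C), PCR-amplified and sequenced on an Illumina NextSeq500. Binding signal is each hexamer's read frequency for a factor divided by its frequency for the tag-only sample.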

Assay [2] has as its target T2, ELK1 (Homo sapiens, UniProt P19419 1-428).
T2 sequence: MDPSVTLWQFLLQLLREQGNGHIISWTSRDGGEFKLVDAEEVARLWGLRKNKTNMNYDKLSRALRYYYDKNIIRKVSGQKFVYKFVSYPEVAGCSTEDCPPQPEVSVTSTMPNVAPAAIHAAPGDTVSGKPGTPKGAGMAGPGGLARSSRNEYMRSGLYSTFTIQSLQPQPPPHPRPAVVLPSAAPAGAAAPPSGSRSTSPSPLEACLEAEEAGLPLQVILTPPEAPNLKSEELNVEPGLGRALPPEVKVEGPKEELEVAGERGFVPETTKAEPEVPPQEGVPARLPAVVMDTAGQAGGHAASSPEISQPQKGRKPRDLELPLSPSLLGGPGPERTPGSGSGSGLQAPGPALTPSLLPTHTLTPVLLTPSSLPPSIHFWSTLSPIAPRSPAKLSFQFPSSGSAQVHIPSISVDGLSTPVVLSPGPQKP
An outline of the steps: as §1

Assay [3] deals with T3, GABPA (Homo sapiens, UniProt Q06546 1-454).
T3 sequence: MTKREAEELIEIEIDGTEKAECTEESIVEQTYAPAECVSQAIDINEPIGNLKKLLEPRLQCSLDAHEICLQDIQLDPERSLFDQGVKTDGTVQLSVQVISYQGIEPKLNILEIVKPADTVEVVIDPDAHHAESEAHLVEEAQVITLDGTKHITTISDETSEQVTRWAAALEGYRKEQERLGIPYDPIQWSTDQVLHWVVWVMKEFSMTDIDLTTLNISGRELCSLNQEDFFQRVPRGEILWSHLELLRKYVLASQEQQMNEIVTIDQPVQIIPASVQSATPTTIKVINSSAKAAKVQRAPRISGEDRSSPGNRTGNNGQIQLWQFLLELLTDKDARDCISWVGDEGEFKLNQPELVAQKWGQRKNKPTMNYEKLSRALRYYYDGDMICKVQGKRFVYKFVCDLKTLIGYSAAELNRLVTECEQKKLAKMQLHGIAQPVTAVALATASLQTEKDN
In short, it runs like this: as §1

The target of assay [4] is T4, ERG (Homo sapiens, UniProt P11308 1-479).
T4 sequence: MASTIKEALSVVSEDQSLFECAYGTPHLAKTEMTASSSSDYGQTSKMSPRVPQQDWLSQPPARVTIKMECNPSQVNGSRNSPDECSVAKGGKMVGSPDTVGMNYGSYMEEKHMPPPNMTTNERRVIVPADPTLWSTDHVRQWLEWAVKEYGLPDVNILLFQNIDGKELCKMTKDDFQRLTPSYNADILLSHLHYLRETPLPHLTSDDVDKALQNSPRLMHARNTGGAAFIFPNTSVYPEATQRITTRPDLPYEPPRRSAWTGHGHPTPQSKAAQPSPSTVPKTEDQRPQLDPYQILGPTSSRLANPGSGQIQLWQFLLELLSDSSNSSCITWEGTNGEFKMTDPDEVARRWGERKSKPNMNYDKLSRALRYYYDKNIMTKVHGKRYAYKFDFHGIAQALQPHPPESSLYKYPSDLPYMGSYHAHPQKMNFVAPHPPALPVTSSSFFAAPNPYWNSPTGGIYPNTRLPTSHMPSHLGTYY
In short, it runs like this:
as §1

The target in assay [5] is ELF1 (Homo sapiens, UniProt P32519 1-619). An outline of the steps: as §1
Assay [6] concerns the target T5, EHF (Homo sapiens, UniProt Q9NZC4 1-300).
T5 sequence: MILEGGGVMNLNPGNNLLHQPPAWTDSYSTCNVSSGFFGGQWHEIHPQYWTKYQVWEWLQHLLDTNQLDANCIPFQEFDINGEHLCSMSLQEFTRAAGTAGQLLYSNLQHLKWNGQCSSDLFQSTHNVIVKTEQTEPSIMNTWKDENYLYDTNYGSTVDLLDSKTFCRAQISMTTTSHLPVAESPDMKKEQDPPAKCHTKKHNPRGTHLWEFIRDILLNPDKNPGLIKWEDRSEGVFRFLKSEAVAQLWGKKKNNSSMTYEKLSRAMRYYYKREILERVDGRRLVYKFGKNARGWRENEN
An outline of the steps: as §1

In assay [7] the target is SPI1 (Homo sapiens, UniProt P17947 1-270). In short, it runs like this: as §1
The target of assay [8] is SPIB (Homo sapiens, UniProt Q01892 1-262). An outline of the steps:
as §1

Assay [9] has as its target T6, ELK3 (Homo sapiens, UniProt P41970 1-407).
T6 sequence: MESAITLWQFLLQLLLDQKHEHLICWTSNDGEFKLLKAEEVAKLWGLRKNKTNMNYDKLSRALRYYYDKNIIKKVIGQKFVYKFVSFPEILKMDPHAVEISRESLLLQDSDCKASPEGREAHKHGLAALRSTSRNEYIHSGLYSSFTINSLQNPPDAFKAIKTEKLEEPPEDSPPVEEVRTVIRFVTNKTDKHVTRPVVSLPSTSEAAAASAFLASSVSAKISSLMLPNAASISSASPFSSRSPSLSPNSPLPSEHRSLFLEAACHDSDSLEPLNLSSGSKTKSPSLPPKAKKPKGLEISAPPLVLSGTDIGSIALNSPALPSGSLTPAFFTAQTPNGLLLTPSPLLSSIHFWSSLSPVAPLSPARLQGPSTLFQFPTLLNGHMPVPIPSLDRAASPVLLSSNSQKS
An outline of the steps:
as §1

SPIB, sequence (Q01892 whole entry): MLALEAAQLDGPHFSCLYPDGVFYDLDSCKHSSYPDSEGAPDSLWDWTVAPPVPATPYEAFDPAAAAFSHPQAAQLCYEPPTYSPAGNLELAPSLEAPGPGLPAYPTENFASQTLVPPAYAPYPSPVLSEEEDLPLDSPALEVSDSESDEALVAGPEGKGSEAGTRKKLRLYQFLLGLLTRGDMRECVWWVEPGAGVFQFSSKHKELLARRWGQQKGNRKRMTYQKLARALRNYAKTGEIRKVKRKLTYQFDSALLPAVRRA
ELF1, sequence (P32519 whole entry): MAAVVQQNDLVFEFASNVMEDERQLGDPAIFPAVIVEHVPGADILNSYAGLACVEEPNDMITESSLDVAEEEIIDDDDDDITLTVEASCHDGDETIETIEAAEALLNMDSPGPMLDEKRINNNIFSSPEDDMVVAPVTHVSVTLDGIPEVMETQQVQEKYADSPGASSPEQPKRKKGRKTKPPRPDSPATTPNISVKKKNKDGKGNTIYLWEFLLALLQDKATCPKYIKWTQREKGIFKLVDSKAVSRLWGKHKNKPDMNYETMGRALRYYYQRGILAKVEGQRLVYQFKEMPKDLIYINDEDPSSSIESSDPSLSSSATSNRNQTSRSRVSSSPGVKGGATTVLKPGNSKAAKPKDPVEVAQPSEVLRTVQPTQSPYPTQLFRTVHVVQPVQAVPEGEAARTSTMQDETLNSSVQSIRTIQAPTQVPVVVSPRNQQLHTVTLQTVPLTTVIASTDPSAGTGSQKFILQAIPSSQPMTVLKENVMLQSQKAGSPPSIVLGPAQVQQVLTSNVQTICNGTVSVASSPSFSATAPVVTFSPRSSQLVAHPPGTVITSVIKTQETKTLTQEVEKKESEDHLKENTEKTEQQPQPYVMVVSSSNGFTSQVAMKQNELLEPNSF

In the case of TGCTCG, the binding signal in [1] was 1.3 fold enrichment (6-mer frequency, TF over GST control); in assay [2], 1.2 fold enrichment (6-mer frequency, TF over GST control); in assay [3], 1.21 fold enrichment (6-mer frequency, TF over GST control); in [4], 1.17 fold enrichment (6-mer frequency, TF over GST control); in assay [5] it was 1.18 fold enrichment (6-mer frequency, TF over GST control); in assay [6], 1.17 fold enrichment (6-mer frequency, TF over GST control). Moreover, the binding signal in [7] was 1.35 fold enrichment (6-mer frequency, TF over GST control); in assay [8] it was 1.27 fold enrichment (6-mer frequency, TF over GST control); in assay [9], 1.04 fold enrichment (6-mer frequency, TF over GST control).

In the case of CTCCTT, the binding signal is 1.92 fold enrichment (6-mer frequency, TF over GST control) in assay [1]; 1.72 fold enrichment (6-mer frequency, TF over GST control) in [2]; 1.7 fold enrichment (6-mer frequency, TF over GST control) in assay [3]; 1.82 fold enrichment (6-mer frequency, TF over GST control) in [4]; 1.94 fold enrichment (6-mer frequency, TF over GST control) in assay [5]; 1.64 fold enrichment (6-mer frequency, TF over GST control) in assay [6]. For the same sequence, the binding signal in assay [7] was 1.71 fold enrichment (6-mer frequency, TF over GST control); in assay [8], 1.82 fold enrichment (6-mer frequency, TF over GST control); in assay [9] it was 1.65 fold enrichment (6-mer frequency, TF over GST control).

In the case of ATGACC, the binding signal in [1] is 1.54 fold enrichment (6-mer frequency, TF over GST control); in assay [2], 1.58 fold enrichment (6-mer frequency, TF over GST control); in assay [3], 1.78 fold enrichment (6-mer frequency, TF over GST control); in assay [4], 1.52 fold enrichment (6-mer frequency, TF over GST control); in assay [5] it was 1.6 fold enrichment (6-mer frequency, TF over GST control); in assay [6], 1.61 fold enrichment (6-mer frequency, TF over GST control). Besides, the binding signal is 1.6 fold enrichment (6-mer frequency, TF over GST control) in assay [7]; 1.45 fold enrichment (6-mer frequency, TF over GST control) in assay [8]; 1.65 fold enrichment (6-mer frequency, TF over GST control) in assay [9].

Take ATTTAG: the binding signal in assay [1] is 1.13 fold enrichment (6-mer frequency, TF over GST control); in assay [2], 1.07 fold enrichment (6-mer frequency, TF over GST control); in assay [3] it was 1.27 fold enrichment (6-mer frequency, TF over GST control); in [4] it was 1.02 fold enrichment (6-mer frequency, TF over GST control); in [5], 1.15 fold enrichment (6-mer frequency, TF over GST control); in assay [6], 1.14 fold enrichment (6-mer frequency, TF over GST control). The binding signal in assay [7] is 1.11 fold enrichment (6-mer frequency, TF over GST control); in assay [8], 1.16 fold enrichment (6-mer frequency, TF over GST control); in [9], 1.09 fold enrichment (6-mer frequency, TF over GST control).

Consider TCCCTA, for which the binding signal in [1] is 1.35 fold enrichment (6-mer frequency, TF over GST control); in assay [2], 1.26 fold enrichment (6-mer frequency, TF over GST control); in assay [3], 1.26 fold enrichment (6-mer frequency, TF over GST control); in assay [4] it was 1.3 fold enrichment (6-mer frequency, TF over GST control); in assay [5], 1.32 fold enrichment (6-mer frequency, TF over GST control); in assay [6], 1.27 fold enrichment (6-mer frequency, TF over GST control). For the same sequence, the binding signal in assay [7] was 1.52 fold enrichment (6-mer frequency, TF over GST control); in [8], 1.32 fold enrichment (6-mer frequency, TF over GST control); in assay [9] it was 1.34 fold enrichment (6-mer frequency, TF over GST control).

For the sequence TGGGAT, the binding signal in [1] was 1.12 fold enrichment (6-mer frequency, TF over GST control); in assay [2] it was 1.17 fold enrichment (6-mer frequency, TF over GST control); in [3], 1.3 fold enrichment (6-mer frequency, TF over GST control); in assay [4], 1.13 fold enrichment (6-mer frequency, TF over GST control); in assay [5] it was 1.25 fold enrichment (6-mer frequency, TF over GST control); in assay [6], 1.25 fold enrichment (6-mer frequency, TF over GST control). Besides, the binding signal was 1.29 fold enrichment (6-mer frequency, TF over GST control) in assay [7]; 1.24 fold enrichment (6-mer frequency, TF over GST control) in assay [8]; 1.17 fold enrichment (6-mer frequency, TF over GST control) in assay [9].

On to AACATC, for which the binding signal is 1.5 fold enrichment (6-mer frequency, TF over GST control) in [1]; 1.35 fold enrichment (6-mer frequency, TF over GST control) in [2]; 1.41 fold enrichment (6-mer frequency, TF over GST control) in assay [3]; 1.48 fold enrichment (6-mer frequency, TF over GST control) in [4]; 1.45 fold enrichment (6-mer frequency, TF over GST control) in assay [5]; 1.51 fold enrichment (6-mer frequency, TF over GST control) in assay [6]. For the same sequence, the binding signal is 1.45 fold enrichment (6-mer frequency, TF over GST control) in assay [7]; 1.37 fold enrichment (6-mer frequency, TF over GST control) in assay [8]; 1.47 fold enrichment (6-mer frequency, TF over GST control) in [9].

Take ATTCTA: the binding signal in assay [1] was 1.34 fold enrichment (6-mer frequency, TF over GST control); in [2] it was 1.21 fold enrichment (6-mer frequency, TF over GST control); in assay [3] it was 1.29 fold enrichment (6-mer frequency, TF over GST control); in [4] it was 1.23 fold enrichment (6-mer frequency, TF over GST control); in assay [5], 1.3 fold enrichment (6-mer frequency, TF over GST control); in [6], 1.21 fold enrichment (6-mer frequency, TF over GST control). Also, the binding signal in assay [7] was 1.23 fold enrichment (6-mer frequency, TF over GST control); in [8], 1.22 fold enrichment (6-mer frequency, TF over GST control); in assay [9], 1.18 fold enrichment (6-mer frequency, TF over GST control).
